From PubChem BioAssay
Activity calls are given as the source filed them.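 How the source made its calls: active means normalized viability below 100% at a tested concentration; inactive means the rest.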

Assay: drug combination growth inhibition, ovarian cancer – cell-based, oncology-focused library, rucaparib conditional, profiling panel (AID 1508598)
Details: patient-derived ovarian cancer cells, CellTiter-Glo viability, 144 h; at 1.25 µM; OCI-P5x cells; with rucaparib 20 µM; hits give low values; 100% = cells with rucaparib alone

Row | SMILES | viability
1 | CNC(=O)c1ccc(N2C(=S)N(c3ccc(C#N)c(C(F)(F)F)c3)C(=O)C2(C)C)cc1F | 102% (inactive)
2 | Cn1cncc1[C@@](N)(c1ccc(Cl)cc1)c1ccc2c(c1)c(-c1cccc(Cl)c1)cc(=O)n2C | 23.5% (active)
3 | O=C(O)c1ccc2c(c1)nc(Nc1cccc(Cl)c1)c1ccncc12 | 74.7% (active)
4 | CC(C)C[C@H](NC(=O)CNC(=O)c1cc(Cl)ccc1Cl)B(O)O | 2.76% (active)
5 | CC1(C)CCC(c2ccc(Cl)cc2)=C(CN2CCN(c3ccc(C(=O)NS(=O)(=O)c4ccc(N[C@H](CCN5CCOCC5)CSc5ccccc5)c(S(=O)(=O)C(F)(F)F)c4)cc3)CC2)C1 | 90.1% (active)
6 | C#Cc1cccc(Nc2ncnc3cc(OCCOC)c(OCCO)cc23)c1 | 85.9% (active)
7 | CC(C)CC(=O)Nc1n[nH]c2c1CN(C(=O)C1CCN(C)CC1)C2(C)C | 75.7% (active)
8 | C=CCn1c(=O)c2cnc(Nc3ccc(N4CCN(C)CC4)cc3)nc2n1-c1cccc(C(C)(C)O)n1 | 45.8% (active)
9 | O=C(O)[C@H](Cc1c[nH]c2ccccc12)N1C(=O)c2ccccc2C1=O | 91.1% (active)
10 | O=C(NC1CCNCC1)c1[nH]ncc1NC(=O)c1c(Cl)cccc1Cl | 20.4% (active)
11 | CC(C)C[C@H](NC(=O)CNC(=O)c1cc(Cl)ccc1Cl)B1OC(=O)CC(CC(=O)O)(C(=O)O)O1 (some centres undefined) | 2.61% (active)

Same assay, conditions: patient-derived ovarian cancer cells, CellTiter-Glo viability, 144 h; at 1.25 µM; OCI-P5x cells; without rucaparib; hits give low values

Row | SMILES | viability
12 | CNC(=O)c1ccc(N2C(=S)N(c3ccc(C#N)c(C(F)(F)F)c3)C(=O)C2(C)C)cc1F | 95.6% (active)
13 | Cn1cncc1[C@@](N)(c1ccc(Cl)cc1)c1ccc2c(c1)c(-c1cccc(Cl)c1)cc(=O)n2C | 28.3% (active)
14 | O=C(O)c1ccc2c(c1)nc(Nc1cccc(Cl)c1)c1ccncc12 | 89.4% (active)
15 | CC(C)C[C@H](NC(=O)CNC(=O)c1cc(Cl)ccc1Cl)B(O)O | 1.33% (active)
16 | CC1(C)CCC(c2ccc(Cl)cc2)=C(CN2CCN(c3ccc(C(=O)NS(=O)(=O)c4ccc(N[C@H](CCN5CCOCC5)CSc5ccccc5)c(S(=O)(=O)C(F)(F)F)c4)cc3)CC2)C1 | 88.9% (active)
17 | C#Cc1cccc(Nc2ncnc3cc(OCCOC)c(OCCO)cc23)c1 | 93.4% (active)
18 | CC(C)CC(=O)Nc1n[nH]c2c1CN(C(=O)C1CCN(C)CC1)C2(C)C | 69% (active)
19 | C=CCn1c(=O)c2cnc(Nc3ccc(N4CCN(C)CC4)cc3)nc2n1-c1cccc(C(C)(C)O)n1 | 23.7% (active)
20 | O=C(O)[C@H](Cc1c[nH]c2ccccc12)N1C(=O)c2ccccc2C1=O | 105% (inactive)
21 | O=C(NC1CCNCC1)c1[nH]ncc1NC(=O)c1c(Cl)cccc1Cl | 15.8% (active)
22 | CC(C)C[C@H](NC(=O)CNC(=O)c1cc(Cl)ccc1Cl)B1OC(=O)CC(CC(=O)O)(C(=O)O)O1 (some centres undefined) | 1.15% (active)

Same assay, conditions: patient-derived ovarian cancer cells, CellTiter-Glo viability, 144 h; at 5 µM; OCI-C5x cells; with rucaparib 10 µM; hits give low values; 100% = cells with rucaparib alone

Row | SMILES | viability
23 | CNC(=O)c1ccc(N2C(=S)N(c3ccc(C#N)c(C(F)(F)F)c3)C(=O)C2(C)C)cc1F | 127% (inactive)
24 | Cn1cncc1[C@@](N)(c1ccc(Cl)cc1)c1ccc2c(c1)c(-c1cccc(Cl)c1)cc(=O)n2C | 1.75% (active)
25 | O=C(O)c1ccc2c(c1)nc(Nc1cccc(Cl)c1)c1ccncc12 | 43.6% (active)
26 | CC(C)C[C@H](NC(=O)CNC(=O)c1cc(Cl)ccc1Cl)B(O)O | 1.81% (active)
27 | CC1(C)CCC(c2ccc(Cl)cc2)=C(CN2CCN(c3ccc(C(=O)NS(=O)(=O)c4ccc(N[C@H](CCN5CCOCC5)CSc5ccccc5)c(S(=O)(=O)C(F)(F)F)c4)cc3)CC2)C1 | 4.72% (active)
28 | C#Cc1cccc(Nc2ncnc3cc(OCCOC)c(OCCO)cc23)c1 | 54.8% (active)
29 | CC(C)CC(=O)Nc1n[nH]c2c1CN(C(=O)C1CCN(C)CC1)C2(C)C | 45.8% (active)
30 | C=CCn1c(=O)c2cnc(Nc3ccc(N4CCN(C)CC4)cc3)nc2n1-c1cccc(C(C)(C)O)n1 | 35.9% (active)
31 | O=C(O)[C@H](Cc1c[nH]c2ccccc12)N1C(=O)c2ccccc2C1=O | 114% (inactive)
32 | O=C(NC1CCNCC1)c1[nH]ncc1NC(=O)c1c(Cl)cccc1Cl | 13% (active)
33 | CC(C)C[C@H](NC(=O)CNC(=O)c1cc(Cl)ccc1Cl)B1OC(=O)CC(CC(=O)O)(C(=O)O)O1 (some centres undefined) | 1.84% (active)

Same assay, conditions: patient-derived ovarian cancer cells, CellTiter-Glo viability, 144 h; at 5 µM; OCI-C5x cells; without rucaparib; hits give low values

Row | SMILES | viability
34 | CNC(=O)c1ccc(N2C(=S)N(c3ccc(C#N)c(C(F)(F)F)c3)C(=O)C2(C)C)cc1F | 108% (inactive)
35 | Cn1cncc1[C@@](N)(c1ccc(Cl)cc1)c1ccc2c(c1)c(-c1cccc(Cl)c1)cc(=O)n2C | 5.47% (active)
36 | O=C(O)c1ccc2c(c1)nc(Nc1cccc(Cl)c1)c1ccncc12 | 88.1% (active)
37 | CC(C)C[C@H](NC(=O)CNC(=O)c1cc(Cl)ccc1Cl)B(O)O | 1.62% (active)
38 | CC1(C)CCC(c2ccc(Cl)cc2)=C(CN2CCN(c3ccc(C(=O)NS(=O)(=O)c4ccc(N[C@H](CCN5CCOCC5)CSc5ccccc5)c(S(=O)(=O)C(F)(F)F)c4)cc3)CC2)C1 | 11.9% (active)
39 | C#Cc1cccc(Nc2ncnc3cc(OCCOC)c(OCCO)cc23)c1 | 52.7% (active)
40 | CC(C)CC(=O)Nc1n[nH]c2c1CN(C(=O)C1CCN(C)CC1)C2(C)C | 69.4% (active)
41 | C=CCn1c(=O)c2cnc(Nc3ccc(N4CCN(C)CC4)cc3)nc2n1-c1cccc(C(C)(C)O)n1 | 25.1% (active)
42 | O=C(O)[C@H](Cc1c[nH]c2ccccc12)N1C(=O)c2ccccc2C1=O | 124% (inactive)
43 | O=C(NC1CCNCC1)c1[nH]ncc1NC(=O)c1c(Cl)cccc1Cl | 12.2% (active)
44 | CC(C)C[C@H](NC(=O)CNC(=O)c1cc(Cl)ccc1Cl)B1OC(=O)CC(CC(=O)O)(C(=O)O)O1 (some centres undefined) | 1.81% (active)
